{
  "source": "the supplement of paper PMC12636033",
  "note": "± gives the standard deviation of the averaged measurements. In all, about 33,000 sequences were measured (“E-score (rank enrichment, -0.5 to 0.5)”: median about -0.0043, highest 2% from about 0.24 on). The sample as a whole holds a higher share of the highest values than the screen did.",
  "data": [
    {"test_system": "2Sp-muMax20 (muMax20 with two 2,6-bis(methyl)pyridine Cys staples)", "assay": "PBM 8-mer E-score (E-score (rank enrichment, -0.5 to 0.5)); higher = stronger preferential binding", "procedure": "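Protein binding microarray (universal PBM chip covering all 10-mers in fixed probe flanks) with chemically synthesized human Max(13-93) bHLH-LZ analogs (not full-length Max) bearing noncanonical residues (hArg, Tha, Aib, Nle at 65) and aromatic Cys staples. Read-out per 8-mer (and its reverse complement): E-score (rank-based enrichment, -0.5 to 0.5) and Z-score of median probe intensity.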", "values": [
      {"sequence": "CGTTGTGA", "PBM 8-mer E-score": "-0.116 ± 0.13"},
      {"sequence": "AAGTCAAA", "PBM 8-mer E-score": "0.0188 ± 0.0089"},
      {"sequence": "ATATCATA", "PBM 8-mer E-score": "0.255 ± 0.085"},
      {"sequence": "GCAACCGA", "PBM 8-mer E-score": "-0.233 ± 0.078"},
      {"sequence": "ATTTAATG", "PBM 8-mer E-score": "0.122 ± 0.031"},
      {"sequence": "ACGTGGAC", "PBM 8-mer E-score": "0.208 ± 0.053"},
      {"sequence": "AATCATGA", "PBM 8-mer E-score": "0.124 ± 0.13"},
      {"sequence": "ATCATATA", "PBM 8-mer E-score": "0.254 ± 0.041"},
      {"sequence": "TACTACTA", "PBM 8-mer E-score": "0.247 ± 0.058"},
      {"sequence": "GGCGTCAC", "PBM 8-mer E-score": "0.0505 ± 0.091"},
      {"sequence": "AACATAAT", "PBM 8-mer E-score": "0.285 ± 0.053"},
      {"sequence": "CCCCAGGG", "PBM 8-mer E-score": "-0.293 ± 0.032"},
      {"sequence": "ATAGACTC", "PBM 8-mer E-score": "0.154 ± 0.021"},
      {"sequence": "CTCTCTCC", "PBM 8-mer E-score": "-0.18 ± 0.14"},
      {"sequence": "ATGTCATA", "PBM 8-mer E-score": "0.189 ± 0.012"},
      {"sequence": "CAAATGAG", "PBM 8-mer E-score": "0.0988 ± 0.053"},
      {"sequence": "ATGTAGAG", "PBM 8-mer E-score": "0.0603 ± 0.063"},
      {"sequence": "TATGTACA", "PBM 8-mer E-score": "0.25 ± 0.028"},
      {"sequence": "AATTGATA", "PBM 8-mer E-score": "0.252 ± 0.025"},
      {"sequence": "ACATAAAA", "PBM 8-mer E-score": "0.144 ± 0.037"},
      {"sequence": "CGCGTGTA", "PBM 8-mer E-score": "0.238 ± 0.04"},
      {"sequence": "AAAAATAG", "PBM 8-mer E-score": "0.122 ± 0.058"},
      {"sequence": "CTGGGTCA", "PBM 8-mer E-score": "-0.0254 ± 0.017"},
      {"sequence": "GATGTGAA", "PBM 8-mer E-score": "0.177 ± 0.043"},
      {"sequence": "GAAAGATA", "PBM 8-mer E-score": "0.0861 ± 0.022"},
      {"sequence": "GTGGGCGA", "PBM 8-mer E-score": "0.263 ± 0.088"},
      {"sequence": "GAATCCAA", "PBM 8-mer E-score": "0.132 ± 0.0084"},
      {"sequence": "GATTACGA", "PBM 8-mer E-score": "0.0561 ± 0.094"},
      {"sequence": "AGTAATAT", "PBM 8-mer E-score": "0.25 ± 0.05"},
      {"sequence": "ACCACGGT", "PBM 8-mer E-score": "-0.234 ± 0.057"},
      {"sequence": "AACGCGTC", "PBM 8-mer E-score": "-0.0413 ± 0.045"},
      {"sequence": "CTTATAAA", "PBM 8-mer E-score": "0.184 ± 0.071"},
      {"sequence": "CTATGGAG", "PBM 8-mer E-score": "0.0519 ± 0.034"},
      {"sequence": "CGATTGCA", "PBM 8-mer E-score": "0.000985 ± 0.025"},
      {"sequence": "AGCGTGTG", "PBM 8-mer E-score": "0.146 ± 0.035"},
      {"sequence": "CGTAATTA", "PBM 8-mer E-score": "0.133 ± 0.0041"},
      {"sequence": "GGTAGCAA", "PBM 8-mer E-score": "0.163 ± 0.004"},
      {"sequence": "GACGGAAA", "PBM 8-mer E-score": "0.0756 ± 0.07"},
      {"sequence": "CATATATA", "PBM 8-mer E-score": "0.277 ± 0.012"},
      {"sequence": "AGATTGGG", "PBM 8-mer E-score": "0.236 ± 0.005"},
      {"sequence": "AATTACCA", "PBM 8-mer E-score": "0.171 ± 0.012"},
      {"sequence": "ATACCATA", "PBM 8-mer E-score": "0.249 ± 0.041"},
      {"sequence": "AAATCGTG", "PBM 8-mer E-score": "0.0374 ± 0.006"},
      {"sequence": "GAACGTAC", "PBM 8-mer E-score": "-0.045 ± 0.0085"},
      {"sequence": "CATTAGTA", "PBM 8-mer E-score": "-0.0474 ± 0.081"},
      {"sequence": "ATTTTCAC", "PBM 8-mer E-score": "0.0326 ± 0.0074"},
      {"sequence": "AGGATCAA", "PBM 8-mer E-score": "-0.0715 ± 0.043"},
      {"sequence": "TATTATAA", "PBM 8-mer E-score": "0.244 ± 0.079"},
      {"sequence": "GACCCCAC", "PBM 8-mer E-score": "0.131 ± 0.021"},
      {"sequence": "ATTAATTC", "PBM 8-mer E-score": "0.229 ± 0.026"},
      {"sequence": "CCGAGCCG", "PBM 8-mer E-score": "-0.298 ± 0.03"},
      {"sequence": "ACTTAGCC", "PBM 8-mer E-score": "-0.0201 ± 0.091"},
      {"sequence": "AATGCTTC", "PBM 8-mer E-score": "0.126 ± 0.0042"},
      {"sequence": "ATCACGTC", "PBM 8-mer E-score": "0.0413 ± 0.035"},
      {"sequence": "GCCACGGC", "PBM 8-mer E-score": "-0.219 ± 0.036"},
      {"sequence": "ACTAAATC", "PBM 8-mer E-score": "-0.0199 ± 0.085"},
      {"sequence": "AAGCATGG", "PBM 8-mer E-score": "0.221 ± 0.0031"},
      {"sequence": "CAATGTGA", "PBM 8-mer E-score": "0.146 ± 0.013"},
      {"sequence": "CTACCATC", "PBM 8-mer E-score": "-0.168 ± 0.094"},
      {"sequence": "TGTACACA", "PBM 8-mer E-score": "0.283 ± 0.012"},
      {"sequence": "AACAGATC", "PBM 8-mer E-score": "0.243 ± 0.058"},
      {"sequence": "ATACTTTG", "PBM 8-mer E-score": "0.185 ± 0.015"},
      {"sequence": "CCCCAAGA", "PBM 8-mer E-score": "0.144 ± 0.023"},
      {"sequence": "ATCTAGTC", "PBM 8-mer E-score": "-0.00402 ± 0.0038"},
      {"sequence": "CAATATTA", "PBM 8-mer E-score": "0.19 ± 0.058"},
      {"sequence": "TAGACATA", "PBM 8-mer E-score": "0.0769 ± 0.014"},
      {"sequence": "ACGACGCT", "PBM 8-mer E-score": "-0.0201 ± 0.033"},
      {"sequence": "ATCCCCTC", "PBM 8-mer E-score": "0.215 ± 0.038"},
      {"sequence": "CTCCCCCA", "PBM 8-mer E-score": "-0.103 ± 0.12"},
      {"sequence": "CAGATGTC", "PBM 8-mer E-score": "-0.0701 ± 0.0093"},
      {"sequence": "AATACAAG", "PBM 8-mer E-score": "0.245 ± 0.086"},
      {"sequence": "ATTTGTTC", "PBM 8-mer E-score": "0.106 ± 0.018"},
      {"sequence": "ATGCGCAA", "PBM 8-mer E-score": "0.184 ± 0.017"},
      {"sequence": "TCGAGAAA", "PBM 8-mer E-score": "0.0513 ± 0.046"},
      {"sequence": "AGTGCACA", "PBM 8-mer E-score": "-0.000545 ± 0.11"},
      {"sequence": "CAAAGCGC", "PBM 8-mer E-score": "-0.0804 ± 0.097"},
      {"sequence": "CTCGTTAC", "PBM 8-mer E-score": "0.0748 ± 0.13"},
      {"sequence": "ACTATATA", "PBM 8-mer E-score": "0.254 ± 0.018"},
      {"sequence": "AACGCGGA", "PBM 8-mer E-score": "-0.162 ± 0.14"},
      {"sequence": "CCATATGG", "PBM 8-mer E-score": "0.295 ± 0.008"},
      {"sequence": "AATACGCT", "PBM 8-mer E-score": "0.217 ± 0.0037"},
      {"sequence": "GTTCTACA", "PBM 8-mer E-score": "0.0307 ± 0.072"},
      {"sequence": "AGATGTTG", "PBM 8-mer E-score": "-0.146 ± 0.015"},
      {"sequence": "GGGTGCAC", "PBM 8-mer E-score": "-0.0471 ± 0.01"},
      {"sequence": "CACTATAA", "PBM 8-mer E-score": "-0.0291 ± 0.0069"},
      {"sequence": "AGAATGCA", "PBM 8-mer E-score": "0.0925 ± 0.055"},
      {"sequence": "AAAGGCCC", "PBM 8-mer E-score": "-0.012 ± 0.043"}
    ]}
  ]
}
